Screening results (PubChem BioAssay)
Pf growth 96h: P. falciparum growth inhibition at 96 hours; Potency, µM (highest dose often 28.7 µM), usual class: inhibitors; P. falciparum luciferase reporter growth, 96 h; actives 6.9% (n = 320,000)
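Compounds incubated with erythrocytes infected by luciferase-expressing P. falciparum (2% hematocrit, 0.05% parasitemia final) for 96 hours, 37 C in 5% CO2. Growth inhibition scored as decreased luciferase luminescence.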
NS1 inh: influenza NS1 inhibition | Potency, µM (highest dose often 46.1 µM) | actives 0.4% (n = 270,000) | AID 2326; calls by dose curve; also: actives are rising curves; nearly all actives have a fitted effect of over 50% in size
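A cell-based growth assay was used: compounds that relieve NS1-induced slow growth of budding yeast raise OD600. Assay medium was yeast nitrogen base with ammonium sulphate and -URA supplement, pH 6.0, with 2% galactose.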
Pf growth 48h: P. falciparum growth inhibition at 48 hours (one generation). P. falciparum luciferase growth in erythrocytes, 48 h. Potency, µM (doses to about 28.7 µM), usual class: inhibitors. actives 5.9% (n = 310,000). AID 504832
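A one-generation exposure of luciferase-tagged malaria parasites in RPMI 1640/Albumax erythrocyte culture, 37 C and 5% CO2. Inhibition is inferred from decreased luminescence after adding detection reagent.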
Shiga toxin inh: Shiga toxin inhibition; Vero cells, Shiga toxin protein synthesis inhibition reporter; inhibition, % at 38.7 µM; actives 9.2% (n = 290,000); AID 2315; in the data active = inhibition mostly above about 28%, no sharp cut-off; inactive = mostly below about 43%
Cycloheximide cs: affects cycloheximide protein synthesis inhibition readout, counter-screen; actives 12% (n = 300,000); max response, %; cell reporter, cycloheximide protein synthesis inhibition counterscreen; in the data active = max response mostly above about 13%, no sharp cut-off; inactive = mostly below about 14%; also: read at 38.3 µM for the half of the compounds with a filed dose
A number is an active result; . = inactive; ? = inconclusive; / = no result given; + = active, no number; [ ] = another dose, or the depositor's remark. Sampled rows, rich in hits. Any-hit rate of the full collection: about 21%. Unless noted, calls follow the shape of the dose curve; as a rule, active = well fitted inhibition curve with a large enough effect; inconclusive = small, poorly fitted or top-dose-only effect, or another doubt; inactive = no such curve, though single readings can be large or run the other way.

SMILES	Pf growth 96h	NS1 inh	Pf growth 48h	Shiga toxin inh	Cycloheximide cs
COc1ccc(CNC(=O)c2ccc3c(c2)N(C)CCS3)cc1	?	.	.	.	+
COc1ccc(-c2nnc3ccc(SC)nn23)cc1	4.65µM	.	.	.	.
CCOC(=O)Cn1nnc(-c2cccc(OC)c2)n1	/	.	.	109	43
CC(C(=O)NC1CCCC1)N1CCN(S(=O)(=O)c2ccc(C(C)(C)C)cc2)CC1 (stereo unspecified)	1.47µM	/	1.47µM	/	/
CC(C)CSc1ccc(S(=O)(=O)NCC(=O)O)cc1[N+](=O)[O-]	.	.	.	.	.
CC(C)(C)C(=O)/C=C(\N)c1ccccn1	.	.	.	.	12.0
O=C(Nc1ccccn1)c1cc2cc([N+](=O)[O-])ccc2s1	.	/	.	79	40
Cc1nc2ccccc2nc(C)c1=NOCc1cccc(F)c1	.	/	.	.	.
Nc1nc(SCC(=O)Nc2ccc(C(F)(F)F)cc2)[nH]c(=O)c1NC(=O)c1ccc(F)c(F)c1	?	.	.	.	.
OCC1OC([S-])[C@H](O)C(O)C1O.[Au+] (stereo partly specified)	4.8µM	/	.	/	/
Cc1cc(C(=O)CS(=O)(=O)c2ccc(Cl)cc2)cc(C)c1O	.	.	.	.	.
COc1ccc(-n2nc(C(=O)NCC(=O)Nc3ccc(F)cc3)c3ccccc3c2=O)cc1	.	.	12µM	.	.
O=C(Nc1cccc([N+](=O)[O-])c1)C1C2CCCCC21 (stereo unspecified)	?	.	.	.	.
COc1ccc(/C=N/n2c(C)nnc2C)c(OC)c1OC	.	.	.	68	.
CCOc1ccc(-c2n[nH]c(C)c2Oc2ccc(OC)cc2)c(O)c1	/	.	13.1µM	.	.
Clc1ccc2sc(C3CCNCC3)nc2c1	.	.	.	56.2	35.8
CCOC(=O)/C(N=Nc1sc(C(=O)OC)c(C)c1C(=O)OCC)=C(\O)CCl	?	.	.	.	.
COc1ccc(S(=O)(=O)NNC(=S)NCCc2ccccc2)c(OC)c1	?	.	.	.	.
COc1cccc(/C=N/N2CCOCC2)c1O	.	.	.	+	24
CCOC(=O)c1c(-c2ccc(F)cc2)csc1/N=C/N(C)C	?	/	?	.	.
C[C@@]12C(=O)N(Cc3ccccc3)CC(=O)N1[C@H]1c3cc(Cl)ccc3OC[C@@H]1[C@@H]2c1ccccc1	?	/	9.3µM	/	/
Cc1ccsc1-c1nc(CSCC(=O)NCc2ccc3c(c2)OCO3)c(C)o1	.	.	/	.	.
CCCCNC(=O)CSc1nc2ccsc2c(=O)n1C1CCN(C(=O)OCC)CC1	2.08µM	.	?	.	.
Cc1ccc(-c2ccc(CCC(=O)O)n2NC(=O)c2cccs2)cc1	/	?	.	.	34
COc1cc(CN2CCCC(N3CCN(c4ccccc4C)CC3)C2)ccc1O (stereo unspecified)	.	.	8.3µM	.	.
SMILES	Pf growth 96h	NS1 inh	Pf growth 48h	Shiga toxin inh	Cycloheximide cs
CS(=O)(=O)N(CC(=O)Nc1ccccc1C(=O)NCCc1ccccc1)c1ccc2c(c1)OCCO2	/	.	?	.	35
COc1ccc(C(=O)COC(=O)CCc2ccccc2)cc1	.	.	.	.	.
O=C(/C=C/c1ccccc1)Oc1cccc(C(=S)N2CCOCC2)c1	?	/	?	.	.
CCOC(=O)C1(Cc2cccc(F)c2)CCN(C(=O)COC)CC1	.	.	.	.	.
Cc1ccccc1-c1ncc(CN2CCN(C3CCCCC3)C(CCO)C2)cn1 (stereo unspecified)	.	.	.	.	22
CSc1cccc(NC(=O)N2CCCC(CNS(=O)(=O)Cc3ccccc3)C2)c1 (stereo unspecified)	9.28µM	.	.	.	.
CCN(CC)S(=O)(=O)c1cccc(C(=O)N[C@H](C(=O)OCC(N)=O)C(C)C)c1	/	.	.	.	.
CCC(C)(CCNC(=O)Cc1ccccc1)c1ccccc1OC (stereo unspecified)	?	.	/	.	.
CC(C)c1ccc(COc2ccc(C(=O)N3CCOCC3)cc2)cc1	.	.	.	.	16
CC(=O)N1N=C(c2cccc([N+](=O)[O-])c2)OC1c1ccc(Br)cc1 (stereo unspecified)	.	.	.	.	.
O=C(Nc1ccc(Oc2ccccc2)nc1)C1CCCCN1Cc1ccc(OCCO)cc1 (stereo unspecified)	?	.	?	.	22
c1ccc(-c2noc(-c3cccnc3)n2)nc1	/	?	.	80	42
O=C(Nc1cccc(C(F)(F)F)c1)c1ccc2nc(-c3ccco3)c(-c3ccco3)nc2c1	/	5.6µM	?	.	.
CCOc1ccc(OCCC(=O)OCC(=O)NC2CCCCC2)cc1	.	.	.	.	.
Oc1[nH]c(=S)sc1C=C1N=c2ccccc2=N1	.	.	.	38	25
Cc1csc(NC(=O)c2cc3c(s2)-c2ccccc2OC3)n1	.	?	?	+	58.6
O=C(CCNC(=O)c1ccc(Cl)cc1)Nc1c(F)c(F)cc(F)c1F	.	.	.	.	.
COc1ccc(NC(=O)c2cc(-c3ccc(C)cc3)on2)cc1OC	.	.	.	.	.
CC(=O)c1c(C)[nH]c(C(=O)CSc2nnc(C3CCCCC3)n2N)c1C	/	.	2.1µM	.	.
O=C(O)c1ccc(CSc2nnc(-c3ccccc3Br)o2)cc1	.	.	.	.	.
COC(=O)c1c(-c2cc(C)ccc2C)csc1NC(=O)C1CC=CCC1C(=O)O (stereo unspecified)	.	.	.	.	.
COc1ccc(/C=C2/SC(=S)N(CCCC(=O)Nc3cccc(O)c3)C2=O)cc1	?	.	14.7µM	45.0	34.9
COc1ccc(OC)c(-n2c(SCC(=O)Nc3cccc(S(N)(=O)=O)c3)nc3ccccc3c2=O)c1	?	.	?	.	.
Cc1ccc2c(c1)C(c1ccncc1)=NNC(c1ccc(C(C)C)cc1)=N2	?	.	?	32.0	.
CCOC(=O)c1c(Nc2ccc(Cl)cc2)sc(/C=C2\C=Nc3ccccc32)c1O	/	.	4.1µM	.	.
SMILES	Pf growth 96h	NS1 inh	Pf growth 48h	Shiga toxin inh	Cycloheximide cs
O=C(Nc1ccc(Br)c(C(F)(F)F)c1)c1ccccc1	.	.	.	.	46
O=C(Nc1ccc(Cc2ccc(NC(=O)N3CCOCC3)cc2)cc1)N1CCOCC1	4.1µM	.	?	.	.
COc1ccc(N(CC(=O)NC2CC3CCC2C3)S(=O)(=O)c2ccc(C)cc2)cc1 (stereo unspecified)	13.1µM	.	.	.	.
CCS(=O)(=O)N1CCN(c2cc3c(cc2[N+](=O)[O-])n(C)c(=O)n3C)CC1	.	/	.	.	.
COCCCN=C1NN=C(c2cc(C)n(Cc3ccco3)c2C)CS1	.	?	.	127	40
CC(=O)Nc1ccc(NC(=O)CCCSc2nc3ccccc3s2)cc1	.	.	.	.	18.9
CC(C)c1cc(C(=O)Nc2cccnc2)no1	/	.	.	48	37
O=C(Nc1ccccc1)C1C2CCCCC21 (stereo unspecified)	.	.	.	65	22
Cc1cccc(NC(=O)C2CCCN(S(=O)(=O)c3cccc4nsnc34)C2)c1 (stereo unspecified)	8.3µM	.	/	.	.
Cc1c(C(=O)OCC(=O)Nc2c(C)n(C)n(-c3ccccc3)c2=O)oc2ccccc12	?	.	.	.	.
COc1ccccc1OCCn1c(C(C)O)nc2ccccc21 (stereo unspecified)	/	.	.	.	.
COc1cc(C(=O)NCCOc2cccc(C)c2)c(Br)c(OC)c1OC	.	.	.	.	.
CCC1CCCCN1C(=O)COc1ccccc1NC(C)=O (stereo unspecified)	.	/	.	.	.
CCCCNCC1C(Oc2ccc(Cl)cc2)C(=O)N1c1ccccc1C (stereo unspecified)	.	/	14.7µM	.	.
